Data reported in PubChem BioAssay (Tox21).
A number with no mark means an inactive call. Records with an inconclusive call do not appear. A call without a number means that no potency is given here. Calls of active or inactive are those of the source. Unless noted, calls follow the shape of the dose curve; as a rule, active = well fitted curve in the direction sought with a large enough effect in the repeat runs; inconclusive = weak or mixed curves; inactive = no such curve, though single readings can be large; an effect the other way counts as inactive or inconclusive.

Assays:
[1] = qHTS assay to identify small molecule agonists of the hypoxia (HIF-1) signaling pathway - cell viability counter screen (AID 1224844; calls by dose curve; also: nearly all actives have a fitted effect of over 50% in size)
Summary of the method: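 Luminescent ATP content (CellTiter-Glo, 30 min, room temperature) served as the viability measure in HRE-bla ME-180 cells exposed to compounds for 17 hrs in low-serum medium (0.5% dialyzed FBS).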

[2] = qHTS assay to identify small molecule agonists of H2AX (AID 1224845; active = well fitted activation curve with a large enough effect in the signal ratio in the repeat runs, not every such curve was filed as active; the % refers to the signal ratio)
Summary of the method: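 Wild-type CHO-K1 cells, plated overnight, exposed 3hr at 37C to 15 concentrations (0.76% DMSO final). Lysed, then HTRF anti-pH2AX (S139) cryptate and anti-H2AX-d2 antibodies, 24 hr room temperature; 665/620 nm emission read.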

[3] = qHTS assay to identify small molecule agonists of H2AX - cell viability counter screen (AID 1224847; calls by dose curve; also: top concentration of the series differs between compounds; nearly all actives have a fitted effect of over 30% in size)
Summary of the method: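 Viability of CHO-K1 (wild type) cells after 3 hr compound exposure was measured by CellTiter-Glo luminescence.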

[4] = qHTS RealTime-Glo MT Cell Viability Assay in HepG2 cells - 24 hour (AID 1224867); also: nearly all actives have a fitted effect of over 50% in size
Summary of the method: (§1)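 Compound treatment began 5 h after plating HepG2 cells (600/well) with NanoLuc luciferase and prosubstrate. Plates stayed at 37 C for 40 h; luminescence was captured at six time points, 0 h through 40 h.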

[5] = qHTS RealTime-Glo MT Cell Viability Assay in HEK293 cells - 32 hour (AID 1224868); also: top concentration of the series differs between compounds; nearly all actives have a fitted effect of over 50% in size
Summary of the method: (§2)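 Quantitative high-throughput screen of the Tox21 10K library in HEK293: cells and RealTime-Glo reagents plated together, compound added at 5 h, luminescence monitored through 40 h at 37 C.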

[6] = A CellTox Green Cytotoxicity Assay to monitor cytotoxicity in HEK293 cells - 0 hour (AID 1224869); also: nearly all actives have a fitted effect of over 50% in size
Summary of the method: (§3)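 Each value comes from one timepoint of a single continuous run in which HEK293 cells with CellTox Green were exposed to compound for up to 40 h at 37 C, dye fluorescence rising with cell death.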

[7] = qHTS RealTime-Glo MT Cell Viability Assay in HepG2 cells - 40 hour (AID 1224870); also: nearly all actives have a fitted effect of over 50% in size
Summary of the method: (§4)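 HepG2 cells (600/well) mixed with RealTime-Glo MT reagent, settled 5 h at 37 C/5% CO2 before compound addition. Nonlytic NanoLuc luminescence from viable-cell prosubstrate reduction read repeatedly during 40 h treatment at 37 C.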

[8] = A CellTox Green Cytotoxicity Assay to monitor cytotoxicity in HEK293 cells - 40 hour (AID 1224871); also: nearly all actives have a fitted effect of over 45% in size
Summary of the method: as §3

[9] = qHTS RealTime-Glo MT Cell Viability Assay in HEK293 cells - 16 hour (AID 1224872)
Summary of the method: as §2

[10] = qHTS RealTime-Glo MT Cell Viability Assay in HepG2 cells - 8 hour (AID 1224873); also: nearly all actives have a fitted effect of over 55% in size
Summary of the method: as §4

[11] = qHTS RealTime-Glo MT Cell Viability Assay in HEK293 cells - 40 hour (AID 1224874); conditions: RealTime-Glo luminescence; max response: stronger effect = lower value; also: nearly all actives have a fitted effect of over 50% in size
Summary of the method: (§5)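 qHTS format; HEK293 cells with NanoLuc/prosubstrate reagent, 37 C/5% CO2 for 5 h pre-dosing; compounds 23 nL in DMSO; luminescence at each time point reflects viable cells.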

[12] = A CellTox Green Cytotoxicity Assay to monitor cytotoxicity in HEK293 cells - 24 hour (AID 1224875); also: nearly all actives have a fitted effect of over 45% in size
Summary of the method: as §3

[13] = A CellTox Green Cytotoxicity Assay to monitor cytotoxicity in HepG2 cells - 16 hour (AID 1224876); also: nearly all actives have a fitted effect of over 45% in size
Summary of the method: (§6)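 Continuous culture of HepG2 cells with a membrane-impermeant DNA dye; rising fluorescence marks dead cells. Compound exposure lasted up to 40 h at 37 C, with reads every 8 h from 0 h.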

[14] = qHTS RealTime-Glo MT Cell Viability Assay in HepG2 cells - 32 hour (AID 1224877); also: nearly all actives have a fitted effect of over 55% in size
Summary of the method: as §1

[15] = A CellTox Green Cytotoxicity Assay to monitor cytotoxicity in HepG2 cells - 24 hour (AID 1224878); also: nearly all actives have a fitted effect of over 45% in size
Summary of the method: as §6

[16] = A CellTox Green Cytotoxicity Assay to monitor cytotoxicity in HepG2 cells - 40 hour (AID 1224879); also: nearly all actives have a fitted effect of over 40% in size
Summary of the method: as §6

[17] = qHTS RealTime-Glo MT Cell Viability Assay in HEK293 cells - 0 hour (AID 1224880)
Summary of the method: as §5

[18] = qHTS assay to identify small molecule agonists of the hypoxia (HIF-1) signaling pathway (AID 1224846; active = well fitted activation curve with a large enough effect in the signal ratio in the repeat runs, not every such curve was filed as active; the % refers to the signal ratio)
Summary of the method: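 Measured by blue/green FRET after loading CCF4-AM: beta-lactamase expressed from a hypoxia response element in ME-180 cells. Test agents were delivered in DMSO and left 17 hrs; cells had been plated 5 hrs earlier in low-serum (0.5% dialyzed FBS) medium.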

[19] = qHTS assay to identify small molecule antagonists of the estrogen related receptor (ERR) signaling pathway from Tox21 library (AID 1224848); also: nearly all actives have a fitted effect of over 50% in size
Summary of the method: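 Luminescent reporter read-out (ONE-Glo) from NTP's ERR cell line after 18 h treatment at 37 C with DMSO-dissolved Tox21 compounds; cells pre-plated 6 h beforehand at 2,000 per well.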

[20] = qHTS assay to identify small molecule agonists of the estrogen related receptor (ERR) signaling pathway from Tox21 library (AID 1224849; calls by dose curve; also: nearly all actives have a fitted effect of over 15% in size); conditions: ERR reporter cell line, ONE-Glo luciferase, 18 h; at 92.4 µM (top of the series) unless noted
Summary of the method: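 We plated ERR reporter cells, waited 6 h, added compounds in DMSO by pin tool and incubated them 18 h at 37 C. ONE-Glo was then added and luminescence read after 30 min.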

Compound	outcome [1]	outcome [2]	Potency [3]	outcome [4]	Potency [5]	outcome [6]	outcome [7]	Potency [8]	Potency [9]	outcome [10]	max response [11] [%]	outcome [12]	outcome [13]	outcome [14]	outcome [15]	Potency [16]	Potency [17]	outcome [18]	Potency [19]	activity change, positive = activation [20]
Nc1cccc(O)c1	inactive	inactive	inactive	inactive	inactive	inactive	inactive	inactive	inactive	inactive	3.53	inactive	inactive	inactive	inactive	inactive	inactive			
CC(C(=O)O)c1ccc2c(c1)CC(=O)c1ccccc1S2 (stereo unspecified)	inactive		inactive	inactive	inactive	inactive	inactive	inactive	inactive	inactive	-2.02		inactive	inactive	inactive	inactive	inactive	inactive	inactive	4.13% [at 42.5 µM]
COC(=O)[C@@H]1[C@H]2C[C@H]3c4[nH]c5ccccc5c4CCN3C[C@@H]2CC[C@@H]1O	inactive		inactive	inactive	inactive	inactive	inactive	inactive	inactive	inactive	-22.3	inactive	inactive	inactive	inactive	inactive	inactive		inactive	33.5% [at 42.5 µM] (active)
c1ccc2c(c1)ccc1c3ccccc3ccc21	inactive		inactive	inactive	inactive	inactive	inactive	inactive		inactive	6.22		inactive	inactive	inactive	inactive	inactive	inactive		
Cc1cc2cc3c(C)cc(=O)oc3c(C)c2o1	inactive		inactive	inactive	inactive	inactive	inactive	inactive	inactive	inactive	-18.2	inactive	inactive	inactive	inactive	inactive	inactive		inactive	7.29% [at 42.5 µM]
CO[C@@H]1[C@@H](OC(N)=O)[C@@H](O)[C@H](Oc2ccc3c(O)c(NC(=O)c4ccc(O)c(CC=C(C)C)c4)c(=O)oc3c2C)OC1(C)C	inactive	inactive		inactive	inactive	inactive	inactive	inactive		inactive	7.28	inactive	inactive	inactive	inactive	inactive	inactive		inactive	-2.51% [at 42.5 µM]
CCn1ccc(NS(=O)(=O)c2ccc(N)cc2)nc1=O		inactive	inactive	inactive	inactive	inactive	inactive	inactive	inactive	inactive	5.4	inactive	inactive	inactive	inactive	inactive	inactive	inactive	inactive	3.61% [at 42.5 µM]
O=C(c1ccc(O)cc1)c1ccc(O)c(O)c1O	inactive		inactive	inactive	inactive	inactive	inactive	inactive	inactive		-10.5		inactive	inactive	inactive	inactive		inactive	inactive	-5.51%
CC(C)(C)c1cc(CCC(=O)NN)cc(C(C)(C)C)c1O	inactive	inactive		inactive	inactive	inactive	inactive	inactive	inactive		-14	inactive	inactive	inactive			inactive		inactive	-9%
CCCOC(OCCC)OCCC	inactive	inactive		inactive	inactive	inactive	inactive	inactive		inactive	6.14	inactive	inactive	inactive	inactive	inactive	inactive		inactive	4.24%
Cc1cc(NC(=O)C2=C(O)c3ccccc3S(=O)(=O)N2C)no1	inactive		inactive	inactive	inactive	inactive	inactive	inactive	inactive	inactive	4.93	inactive	inactive	inactive	inactive	inactive	inactive			
CCCN1C[C@H](CSC)C[C@@H]2c3cccc4[nH]cc(c34)C[C@H]21	inactive		inactive	inactive	inactive	inactive	inactive	inactive	inactive		-0.0801	inactive	inactive	inactive	inactive	inactive	inactive			
O=C1c2ccccc2C(=O)N1CCl		inactive	inactive	inactive	inactive	inactive	inactive	inactive	inactive	inactive	1.28		inactive	inactive	inactive	inactive	inactive	inactive	inactive	0.282%
COc1ccc(-c2cc(=O)c3c(O)cc(O[C@@H]4O[C@H](CO[C@@H]5O[C@@H](C)[C@H](O)[C@@H](O)[C@H]5O)[C@@H](O)[C@H](O)[C@H]4O)cc3o2)cc1O	inactive		inactive	inactive	inactive	inactive	inactive	inactive	inactive	inactive	1.76		inactive	inactive	inactive	inactive		inactive	inactive	-13.8% [at 42.5 µM]
